Bioassay records: PubChem BioAssay, National Center for Advancing Translational Sciences (NCATS)
PI5P4Ka inh: inhibitors of human PI5P4K alpha; PI5P4Kalpha enzyme, ADP-Glo luminescence, 60 min; active compounds read low; max response, %; actives 1.2% (n = 330,000); AID 652105; active = max response of -50% or lower; inconclusive = between -30% and -50%; inactive = -30% or higher; also: value at the top dose of about 77 µM; % is scaled to controls: 0 for no effect and ±100 for the full control effect
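Quantitative HTS of the MLSMR library against PI5P4Kalpha with substrate. ATP added last at 5 microM final; room temperature, 60 minutes. Remaining ATP depleted, ADP converted and read as luminescence.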
BAZ2B block: blocks human BAZ2B | AID 504333 | AlphaScreen BAZ2B-H3K14Ac peptide displacement | actives 4.4% (n = 360,000) | Q9UIF8 | Potency, µM (doses to about 114 µM), for inactives: at the highest dose activity change, negative = inhibition, usual class: inhibitors; also: potency is read from the fitted curve at half-maximal effect; % is scaled to controls: 0 for no effect and ±100 for the full control effect; nearly all actives have a fitted effect of over 60% in size
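AlphaScreen luminescence quantifies BAZ2B engagement of H3K14Ac peptide; the protein and biotinylated peptide are both at 50 nM final, buffer PBS pH 7.4 with 0.01% Tween-20, all steps at room temperature.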
JMJD2A Tudor inh: blocks the human JMJD2A Tudor domain | O75164 | AlphaScreen JMJD2A-Tudor / H3K4me3 peptide binding | Potency, µM (highest dose often 114 µM), for the others: top-dose activity change, negative = inhibition, hits mostly inhibitors | actives 4.4% (n = 390,000) | AID 504339; also: potency is read from the fitted curve at half-maximal effect; % is scaled to controls: 0 for no effect and ±100 for the full control effect; nearly all actives have a fitted effect of over 50% in size
HP1b binding inh: inhibitors of HP1-beta chromodomain binding to methylated histone tails | P83916 | AlphaScreen HP1-beta / biotin-H3K9me3 peptide binding | Potency, µM (highest dose often 114 µM), for the others: at the highest dose activity change, negative = inhibition, hits mostly inhibitors | actives 0.56% (n = 390,000); also: potency is read from the fitted curve at half-maximal effect; nearly all actives have a fitted effect of over 70% in size
Target sequence (P83916 whole entry, looked up): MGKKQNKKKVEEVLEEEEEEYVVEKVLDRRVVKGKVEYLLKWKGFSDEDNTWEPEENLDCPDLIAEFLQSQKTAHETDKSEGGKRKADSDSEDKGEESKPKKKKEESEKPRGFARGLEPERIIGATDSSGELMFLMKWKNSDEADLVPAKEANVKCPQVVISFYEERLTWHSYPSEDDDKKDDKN
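Compound inhibition of the preformed complex between 50 nM HP1-beta and 50 nM biotinylated H3K9me3 peptide was read by AlphaScreen. Buffer was PBS pH 7.4 with 0.01% Tween-20. Incubations ran 30 min at room temperature, with 10 ug/mL donor/acceptor beads.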
PLK1 PBD inh: PLK1 (human) polo-box domain binding inhibition; P53350; Plk1 PBD binding of FITC phosphopeptide, fluorescence polarization; Potency, µM, without a hit: max response, negative = inhibition, hits mostly inhibitors; actives 2.8% (n = 360,000); also: potency is read from the fitted curve at half-maximal effect; series mostly up to about 57 µM; % is scaled to controls: 0 for no effect and ±100 for the full control effect; nearly all actives have a fitted effect of over 65% in size
G9a inh: G9a (human) methyltransferase inhibition. G9a H3K9 monomethylation, AlphaScreen, 2 h. Potency, µM (titrated, usually from 102 µM), without a hit: top-dose activity, negative = inhibition, hits mostly inhibitors. actives 8.8% (n = 350,000); also: potency is read from the fitted curve at half-maximal effect; % is scaled to controls: 0 for no effect and ±100 for the full control effect; nearly all actives have a fitted effect of over 75% in size
Target sequence (Q96KQ7 913-1193 limits assumed): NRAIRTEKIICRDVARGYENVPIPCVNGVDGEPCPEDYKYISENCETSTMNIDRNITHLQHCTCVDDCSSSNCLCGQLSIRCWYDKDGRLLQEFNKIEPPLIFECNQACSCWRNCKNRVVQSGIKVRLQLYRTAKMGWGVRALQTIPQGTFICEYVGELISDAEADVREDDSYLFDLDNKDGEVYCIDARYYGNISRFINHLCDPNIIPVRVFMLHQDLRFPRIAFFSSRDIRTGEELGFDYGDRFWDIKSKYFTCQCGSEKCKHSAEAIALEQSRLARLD
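Enzyme 20 nM + cpd, 15 min RT; add b-H3K9 pep 500 nM / SAM 20 uM; 2 h RT; anti-H3K9me1 Ab 0.5 ug/mL + SA donor / anti-rabbit acceptor beads 20 ug/mL each, 10 min; AlphaScreen read.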
* hit, by the source's call; ? = inconclusive; · = no result shown; ! = a repeat was not active; [ ] = another dose, or the depositor's remark. An excerpt weighted towards active compounds, which were near 12% of everything screened. Unless noted, calls follow the shape of the dose curve; as a rule, active = well fitted curve in the direction sought with a large enough effect; inconclusive = small, poorly fitted or top-dose-only effect, or another doubt; inactive = no such curve, though single readings can be large; an effect the other way counts as inactive or inconclusive.

SMILES | PI5P4Ka inh | BAZ2B block | JMJD2A Tudor inh | HP1b binding inh | PLK1 PBD inh | G9a inh
COCCOC(=O)c1[nH]c2c(c1C)C(=O)CC(c1ccc(F)cc1)C2 (configuration not stated) | 1 | 4% | -25% | 40% | -5% | 14%
CN1CCN(CCCN2c3ccccc3Sc3ccc(C(F)(F)F)cc32)CC1 | 22 | 35µM* | ? | ? | -5% | 16µM*!
N#Cc1nc(COc2ccc(Cl)cc2)oc1N1CCCCCC1 | -9 | 11µM* | ? | -46% | -3% | ?
CCC(C)c1ccc(OCC(=O)Nc2ccc(-c3nc4ncccc4o3)cc2)cc1 (configuration not stated) | · | -12% | -12% | 36% | · | -7%[59 µM]
CC1CCCCN1CC(=O)Nc1ccc(Oc2ccccc2)cc1 (configuration not stated) | 0 | 1% | -9% | 49% | -12% | -6%
O=c1[nH]c(=S)[nH]c2nc[nH]c12 | · | · | ? | 3%[57 µM] | · | ·
CN(C)c1ccc(/C=N/NC(=O)c2nonc2N)cc1[N+](=O)[O-] | -6 | -32% | -27%[11.4 µM] | ? | 27µM* | -13%
CCC1CCC2(C1)N=C(Nc1nc3ccccc3o1)NC1=C2C(=O)CCC1 (configuration not stated) | · | · | -35% | · | · | ·
Cc1sc(NC(=O)C2CCCCC2C(=O)O)c(C(N)=O)c1-c1ccc(C(C)(C)C)cc1 (configuration not stated) | 1 | ? | -19% | -31% | 21µM* | ·
Cc1ccc(Nc2ccc(N)cc2S(=O)(=O)O)cc1 | -7 | ? | -31% | -1% | -9% | 32µM*
Cc1sc2nc3ccc(N4CCCC4)nn3c(=O)c2c1C | -2 | -2% | -10% | 11% | ? | 35µM*
COc1ccc(C(=O)NNC(=S)NC(=O)c2ccco2)cc1 | -8 | 7%[57.1 µM] | -2%[57.1 µM] | 36% | -18% | ?
Cn1c(SCc2ccccc2Cl)nc(=O)c2c1NC(=O)CC2c1cc(F)ccc1F (configuration not stated) | · | 1% | -10% | 48% | · | 8%[59 µM]
COc1ccc(-n2c(CCc3ccccc3)nnc2SCC(=O)NCc2ccccc2)cc1 | 1 | -32% | -19% | 27% | -12% | ?
CCCNC(=O)CN1C(=O)NC(Cc2c[nH]c3ccccc23)C1=O (configuration not stated) | -8 | 14% | 50µM* | 3% | 27µM* | 2%
O=C(Nc1ccccc1)c1sccc1Oc1ccc([N+](=O)[O-])cc1F | 0 | 25µM* | ? | -9% | -8% | 28µM*
COC(=O)C1=NN(N=O)C2(CC(=O)N(c3cc(C)cc(C)c3)C2=O)C1 (configuration not stated) | 2 | -2% | ? | 36% | -26% | 14µM*
Cc1ccccc1S(=O)(=O)N1C(c2ccc(Cl)c(Cl)c2)CC=C(C(=O)O)C1c1cccc(Br)c1 (configuration not stated) | ? | · | · | · | 24µM* | ·
CC(C)(C)Sc1ccc(N)nc1 | 0 | ? | -16% | 14% | -9% | 50µM*
CCC(=O)N1CCN(c2ccccc2NC(=O)COc2ccc(C(C)C)cc2)CC1 | 4 | -15% | -16% | 30% | -4% | 24%
CCN(CC)c1ccc(NS(=O)(=O)c2ccc(OC)cc2)cc1 | 1 | 40µM* | -3% | 25% | -2% | 16µM*
O=C(CN(c1cccc(Br)c1)S(=O)(=O)c1ccccc1)N/N=C/c1cc([N+](=O)[O-])ccc1O | -19 | · | 50µM* | -12% | ? | ·
Cc1c(-n2cc(C(=O)O)c(=O)c3cc(F)c(N4CCCC4)c(F)c32)c(=O)n(-c2ccccc2)n1C | 0 | -4% | -2% | 25% | -10% | 56µM*
COCCN(CC(=O)Nc1ccccc1C(F)(F)F)C(=O)/C=C/c1cc(Cl)c2c(c1)OCO2 | -10 | -3% | -22% | 28% | -6% | 6%[12.7 µM]
Cc1nn(S(=O)(=O)c2ccc(F)cc2)c(C)c1S(=O)(=O)N1CCCCCC1 | · | 0% | -11% | 11%[57 µM] | · | 1%[59 µM]
SMILES | PI5P4Ka inh | BAZ2B block | JMJD2A Tudor inh | HP1b binding inh | PLK1 PBD inh | G9a inh
CCSc1nn(CC(=O)Nc2cccc(Cl)c2)c(N)c1S(=O)(=O)c1ccc(OC)cc1 | · | -20% | -33% | -17% | · | -23%[59 µM]
CC1CCC2C(=O)N(c3ccc(NC4CCN(Cc5ccccc5)CC4)c([N+](=O)[O-])c3)C(=O)C2C1 (configuration not stated) | 9 | 35µM* | 32µM* | ? | 8% | 40µM*
O=C(C1=C(O)C(=O)N(CCCN2CCOCC2)C1c1ccccn1)c1cc2ccccc2o1 (configuration not stated) | 0 | ? | -25% | 29% | -5% | 40µM*
CC[C@H]1OC(=O)[C@H](C)[C@@H](O[C@H]2C[C@@](C)(OC)[C@@H](O)[C@H](C)O2)[C@H](C)[C@@H](O[C@@H]2O[C@H](C)C[C@H](N(C)C)[C@H]2O)[C@](C)(O)C[C@@H](C)C(=O)[C@H](C)[C@@H](O)[C@]1(C)O | 15 | -33% | -29% | 29% | 21µM* | 1%[12.7 µM]
O=C(CC1SC2=NCCN2C1=O)Nc1ccc(Br)cc1 (configuration not stated) | · | 11% | -18% | 20% | 2% | 17%[59 µM]
Cc1ccc([C@@H]2CC=C(C(=O)O)[C@H](c3ccc(Br)cc3)N2S(=O)(=O)c2ccccc2C)cc1 | 2 | · | -25% | 8% | 27µM* | ·
COc1ccc(NC(=O)c2c(C)oc3ccc(O)c(CN4CCN(C)CC4)c23)cc1Cl | · | -16% | -18% | 24% | · | -3%[59 µM]
COc1ccccc1N1CCN(C(=O)c2cnn(-c3ccc(F)cc3F)c2C2CCNCC2)CC1 | · | 3%[57.1 µM] | -34% | 20% | · | -20%[59 µM]
CCOC(=O)COc1ccc(/C=C2/C(=O)NN(c3ccc(F)cc3)C2=O)cc1OC | 0 | -9% | ? | 14% | 27µM* | -6%[0.501 µM]
O=C(Nc1cccc(C(F)(F)F)c1)c1ccc2nc(-c3ccco3)c(-c3ccco3)nc2c1 | -102* | 50µM* | 20µM* | -92% | 5.3µM* | ?
CC1CCCC(NC(=O)COC(=O)Cc2cn3ccsc3n2)C1C (configuration not stated) | 1 | 2% | -21% | 9% | 1% | 50µM*
Cc1[nH]nc2c1C(c1ccc(OC(=O)c3ccco3)cc1)C(C#N)=C(N)O2 (configuration not stated) | -10 | -11% | -16% | 32% | -25% | 24%[59 µM]
CC(C)(C)c1ccc(C(=O)NC(=S)NNC(=O)COc2ccccc2)cc1 | ? | ? | ? | -18% | ? | 25µM*
CCCN1CCC(=O)N([C@H](CO)CC(C)C)CC1 | -2 | -26% | -12% | 12% | -6% | 32µM*
O=S(=O)(Nc1nc2ccccc2nc1Nc1ccc2c(c1)OCO2)c1ccccc1 | -2 | -4% | -11% | 3% | ? | 40µM*
COc1ccc2[nH]cc(C(=O)CCl)c2c1 | -2 | -8% | -5% | 61% | ? | ?
C=C(C)c1cccc(C(C)(C)NC(=O)Nc2ccc(OC)nc2)c1 | 5 | -18% | -17% | 27% | -14% | 6%
CCc1c(C)sc(NC(=O)c2cc(C3CC3)on2)c1C#N | 2 | 10% | 0% | -1% | ? | 45µM*
